Compound activity deposited in PubChem BioAssay by several laboratories.
SSB-PriA inh = inhibitors of Klebsiella pneumoniae PriA binding to SSB C-terminal tail, primary screen, biochemical, AlphaScreen; AlphaScreen SSBct-PriA binding, biotinylated peptide; inhibition, % at 33 µM; 430,000 compounds, 0.6% hits; in the data active means inhibition mostly above about 37%, no sharp cut-off; inactive means mostly below about 20%
Mtb hypoxia rep = PubChem AID 1159583 | M. tuberculosis hypoxia-regulated fluorescent reporter, fluorescence | fluorescence inhibition, % (no concentration beside the values) | 300,000 compounds, 0.1% hits; in the data active means fluorescence inhibition mostly above about 23%, no sharp cut-off; inactive means mostly below about 17%
MazEF act = activators of E. coli MazEF toxin-antitoxin RNase, primary screen, biochemical, fluorescence, uHTS; Endoribonuclease toxin MazF (Escherichia coli (strain K12)), P0AE70; activation, % at 20 µM; FAM/BHQ RNA-DNA oligo cleavage fluorescence, 5 h; 350,000 compounds, 0.32% hits; in the data active means activation above about 50%
Target sequence (P0AE70 whole entry, looked up): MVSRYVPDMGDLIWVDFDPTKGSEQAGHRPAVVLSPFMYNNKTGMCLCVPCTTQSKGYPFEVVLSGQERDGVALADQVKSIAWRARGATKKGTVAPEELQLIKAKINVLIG
BH1578 lux ind = inducers of Vibrio cholerae quorum light production without autoinducers, primary screen, BH1578 luxS cqsA deficient, single point. V. cholerae BH1578 lux reporter, luminescence, 6 h. activation, % at 18.7 µM. 350,000 compounds, 0.16% hits; in the data active means activation mostly above about 9.7%, no sharp cut-off
Numbers stand for hits; – = inactive; · = no result shown; + = active, no number; ! = not confirmed by another sample. The list is not random: actives were taken first. Their share in the collection is about 0.94%.

SMILES	SSB-PriA inh	Mtb hypoxia rep	MazEF act	BH1578 lux ind
CSc1ccc(/C=N/Nc2ccc(S(=O)(=O)Nc3ccccc3C(=O)O)cc2[N+](=O)[O-])cc1	–	·	·	·
CCc1cc(C)cc(OCCNC(=O)c2ncn[nH]2)c1	–	–	–	–
O=C(NN=C1CCC(=NNC(=O)c2ccccn2)CC1)c1ccccn1	85.4	–	–	–
COc1ccccc1N1CCN(N=C/C=C/c2ccccc2[N+](=O)[O-])CC1	·	–	·	·
Cc1cccc(-c2nnc(SCC(=O)Nc3ccccc3C(F)(F)F)n2N)c1	–	·	·	·
COc1ccc(/C=C/c2nc3sc4c(c3c(=O)o2)CCC4)cc1	–	·	+	–
CSc1ccc(C#N)cc1NC(=O)c1ccccc1	–	–	–	–
COc1ccccc1CCNC(=O)CSc1ccc(NC(=O)c2ccccc2)nn1	–	·	·	·
Cc1ccc(N=Cc2nc(-c3ccc(C)cc3)oc2O)cc1	–	–	–	–
CS(=O)(=O)N(Cc1ccc(C(=O)NC2CCCC2)cc1)c1ccccc1	–	–	–	–
COC(=O)c1c(NC(=O)CSc2n[nH]c(N)n2)sc(C)c1C	–	–	–	–
CN(C)S(=O)(=O)c1cccc(NC(=O)CSc2cccc3cccnc23)c1	65.1	–	–	–
COc1cc(N)c2ncccc2c1	47	·	·	·
CCSc1cccc(C(=O)Nc2ccc(OC)cc2[N+](=O)[O-])c1	51.0	·	·	·
O=C(c1ccc(OC(F)(F)F)cc1)N1CCC2(CC1)OCCS2	–	·	·	·
O=C(O)CCC(=NNc1ccccc1[N+](=O)[O-])c1cccs1	42.3	–	·	·
O=C(c1ccc(N2CCOCC2)cc1)N1CCN(c2ccc(-n3cncn3)nn2)CC1	–	·	·	·
COc1ccccc1C(=O)Nc1sc2c(c1C#N)CCC2	–	–	79.6	–
O=S(=O)(NCCCn1ccnc1)c1cccc2cnccc12	41	·	·	·
Cc1cccc(N=Cc2cc3c(cc2[N+](=O)[O-])OCO3)c1	45	–	–	–
Cc1cccc(NC(=O)Nc2nc(C(=O)NCCC3=CCCCC3)cs2)c1	–	·	·	·
O=C(Nc1nc(-c2csc(NC(=O)c3ccc(S(=O)(=O)N4CCOCC4)cc3)n2)cs1)c1ccc(S(=O)(=O)N2CCOCC2)cc1	–	·	·	·
CCCN1CCCc2cc(CCNS(=O)(=O)c3cccc(F)c3)ccc21	65	·	·	·
COc1ccc(-n2c(SCc3nc4ccccc4s3)nnc2-c2cccs2)cc1	–	·	·	·
O=S1(=O)Nc2c(ccc3cccnc23)-c2ccccc21	96.9	·	–	–
SMILES	SSB-PriA inh	Mtb hypoxia rep	MazEF act	BH1578 lux ind
CC(=NNC(=O)c1ccc(Cl)cc1)c1ccccn1	45	·	·	·
O=[N+]([O-])c1ccccc1NCCOc1ccccc1	39	–	–	–
CC(=O)c1cc2c(C)c(C(=O)c3ccccc3)oc2cc1O	–	–	89	–
CN1CCN(S(=O)(=O)c2cccc(C(=O)Nc3nc(-c4ccccn4)cs3)c2)CC1	124	·	·	·
CC1=NN(c2ccccc2)C(=O)/C1=C/C=C/C=C/N(C)C	–	63	–	–
COc1cccc(-c2cc(C(=O)Nc3cc(C)n(Cc4ccc(Cl)cc4)n3)no2)c1	–	–	50.7	–
N#Cc1nc(-c2ccc(F)cc2)oc1N1CCCC1	–	·	–	–
CC(=O)N[C@@H](Cc1c[nH]c2ccccc12)C(=O)OCC(=O)Nc1ccc2c(c1)OCO2	–	–	–	–
O=C(CSC1=Nc2cccnc2Nc2ccccc21)Nc1ccc(F)cc1F	41.0	·	·	·
COc1ccc2nc3ccccc3nc2c1NC(=O)c1ccc(Cl)cc1Cl	–	–	+	–
CN(C)c1cc2c3ccccc3n(C)c2cc1N	66.2	–	–	–
CN1/C(=C\C=C2/SC(=S)N(CC(=O)O)C2=O)C(C)(C)c2ccccc21	–	62.1	–	–
O=C(COC(=O)/C=C/c1ccc(OC(F)F)cc1)NC1CCCCCCC1	–	–	–	–
CN(C)CCCN(C(=O)C1=COCCO1)c1nc2c(F)cccc2s1	–	·	·	·
CCOC(=O)c1c(N=Cc2cccc(C)c2O)sc2c1CCN(C)C2	–	–	·	·
COc1ccccc1NC(=O)CNS(=O)(=O)c1cc(C)ccc1C	–	·	·	·
Cc1ccc(-c2nc(C#N)c(N3CCCCC3)o2)cc1	87!	–	–	–
CCOc1ccc(CC(=O)N2CCN(c3ccc(N4CCOCC4)nn3)CC2)cc1OCC	54	–	–	–
Cc1cc(=O)[nH]c(-n2nc(C)cc2N)n1	96	·	·	·
O=C(CCS(=O)(=O)c1ccccc1)N(Cc1ccccn1)c1nc2c(F)cccc2s1	–	·	·	·
CCNC(=S)N(Cc1ccc2c(c1)OCO2)C1CC(=O)N(c2ccc(F)cc2)C1=O (stereo not drawn)	–	·	–	–
CC1=NN(c2ccc(C)cc2)C(=O)/C1=C\C=C\c1ccccc1	–	–	–	–
